From PubChem BioAssay (NCI)
The panel holds about 83,000 compounds, 20% with a hit somewhere; the sample as a whole holds those more often.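 Testing used 96-well plates and a 48-hour single-concentration exposure. Example: -40 means 40% of the starting cells died.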 A number with no mark means an inactive call. Calls of active or inactive are those of the source. Rule for the calls: active = growth percent below 10; inactive = the rest.

The molecules below were run on MDA-MB-468 breast (assay: NCI-60 one-dose screen, 48 h (100 = growth as untreated, 0 = no growth, -100 = all killed)). Conditions: 10 µM unless noted.

SMILES	growth
COC(=O)[C@@H](NC(=O)[C@@H](OC)[C@@H]1Cc2cc3cc(OC4CC(OC5CC(O)C(O)C(C)O5)C(O)C(C)O4)c(C)c(O)c3c(O)c2C(=O)[C@H]1OC1CC(OC2CC(OC3CC(C)(O)C(O)C(C)O3)C(O)C(C)O2)C(O)C(C)O1)C(C)C (stereo not given in full)	-3.89% (active)
O=C(c1ccccc1)C(CN1CCCCC1)c1ccccc1 (stereo not given)	-29.1% (active)
O=C1/C(=C\c2cn(-c3nc(N4CCOCC4)nc(N4CCOCC4)n3)c3ccccc23)c2ccccc2N1c1c(Cl)cccc1Cl	17%
Cc1ccc(-c2cc3nc(C(Cl)Cl)nc(-c4ccccc4C)n3n2)cc1	49.8%
COc1ccc(C2CC(c3cccc(Nc4ccncc4)c3)=NN2c2ccc(Cl)cc2)cc1 (stereo not given)	45.3%
Cc1cc(C)c(NC(=O)c2sc3nc4c(cc3c2N)CN(Cc2ccccc2)CC4)c(C)c1	14%
CS(=O)(=O)c1cccc(-c2c(-c3cccc(OS(N)(=O)=O)c3)nc3sccn23)c1	104%
CC(=O)O[C@H]1CC[C@]2(C)[C@H]3C(=O)C=C4[C@@H]5C[C@](C)(C(=O)N6CCCNCC6)CC[C@]5(C)CC[C@@]4(C)[C@]3(C)CC[C@H]2C1(C)C	-85.2% (active)
COc1ccc(Nc2nccc(N3CCN(c4c5ccc(Cl)cc5nc5ccc(OC)cc45)CC3)n2)cc1	31.5%
COc1ccc(-c2cc(-c3cc(OC)c(OC)c(OC)c3)c(C#N)c(N3CCOCC3)n2)cc1O	76.7%
COc1cccc(/C(C)=N/NC(=O)CSc2nc3ccccc3c(=O)n2CCc2ccc(S(N)(=O)=O)cc2)c1	35.3%
COC(=O)c1nc(-c2ccccc2)oc1S(=O)(=O)N1CCN(c2cccc(Cl)c2)CC1	46.6%
COc1cc(-c2ccc3ncnc(NC(C)c4ccccc4)c3c2)cnc1OC (stereo not given)	-3.02% (active)
O=Cc1ccc(F)cc1	91%
CC12CCC3C4(C)COC(c5ccco5)OC4CCC3(C)C1CC(C1=CCOC1=O)O2 (stereo not given)	91.8%
COc1ccc(Nc2ncc(Br)c(NCCCNC(=O)C3CCCC3)n2)cc1	54.5%
O=S(=O)(NCCNc1nccc(-n2cnc3ccccc32)n1)c1ccc(Cl)cc1	101%
COc1cc2cc(COc3nccc(-c4ccc(Cl)cc4)n3)c(=O)[nH]c2cc1OC	80.1%

SMILES	growth
COc1ccc(N)cc1C(=O)Nc1cccc(-c2cc(=O)c3c(OC)c(OC)c(OC)cc3o2)c1	55.9%
C/C(=N\NC(=O)c1ccccc1N)c1ccccc1O	15.5%
COc1cc2nc(N3CCC[C@H](NC4=CC(=O)c5ccccc5C4=O)C3)nc(N)c2cc1OC	-55.9% (active)
OCC(O)C(O)C(O)C(/C=N/Nc1ccccc1)=N/Nc1ccccc1 (stereo not given)	68%
Cc1ccc(C(=O)NCCCNc2nccc(-n3ccc4cccnc43)n2)cc1	95.6%
COc1ccc(CCNc2nc(SC)nc(-c3cccc([N+](=O)[O-])c3)c2C#N)cc1OC	84.8%
CC(C)C(C(=O)NCCN1CCOCC1)N1C(=O)/C(=C/c2ccc(Br)cc2)SC1=S (stereo not given)	99.2%
CC(=O)c1c(C)[nH]c(-c2nc3ccc(N4CCN(C)CC4)cc3[nH]2)c1-c1ccc2c(c1)OCCO2	12.6%
O=C(CSc1nc2ccc([N+](=O)[O-])cc2[nH]1)Nc1ccc(Br)cc1	14.1%
O=C(/C=C/c1cc([N+](=O)[O-])ccc1Cl)c1ccccc1	57.6%
O=C(Nc1cccc([N+](=O)[O-])c1)c1ccc2ccccc2c1O	52.4%
COc1ccc(S(=O)(=O)n2c3ccccc3n3ncc(-c4nnc(C)o4)c23)cc1	-19.5% (active)
COc1ccc(C[n+]2c3ccccc3n3c4ccc(N)cc4ccc32)c(OC)c1OC	-22.5% (active)
Cc1ccc(-c2nc3ccccn3c2/C=C2/C(=O)Nc3cc(Cl)ccc32)cc1	67%
CCN(CC)CCOc1ccc(C(=C(C)c2ccc(Cl)cc2)c2ccc(OCCN(CC)CC)cc2)cc1	-81.6% (active)
O=C(CCl)N1c2ccccc2Sc2ccc3ccccc3c21	-76.1% (active)
CCOC(=O)c1c(O)cc(-c2ccccc2)cc1-c1sc(N(C)Cc2ccccc2)nc1Cl	111%
